Screening data from PubChem BioAssay.
Only some compounds are listed: those with a hit (about 1.6% of all), similar ones and a draw of the others.
VLA-4 inh: inhibition in a human VLA-4 binding assay. inhibition, % (about 7 µM as worked out from the volumes in the protocol). AID 2557. 330,000 tested, 0.2% active. VLA-4 expressing cells, ligand binding flow cytometry. P13612
PKA-R2B activ: activators of human PKA-R2B complex; P22694+P31323; PKA-R2B holoenzyme dissociation, Cy5-IP20 fluorescence polarization; R2B truncated from residue 108, S112A mutant; 0% DMSO only, 100% 113 µM cGMP; activation, % at 11.4 µM; 340,000 tested, 0.079% active; AID 504700;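 active = activation above a cutoff set at the mean over all compounds plus 3 SD, cut at about 18% in these data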;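 also: higher means more holoenzyme dissociation and a rise in polarization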
Target sequence (P31323 whole entry, looked up, other chains not shown, the tested form may be a part): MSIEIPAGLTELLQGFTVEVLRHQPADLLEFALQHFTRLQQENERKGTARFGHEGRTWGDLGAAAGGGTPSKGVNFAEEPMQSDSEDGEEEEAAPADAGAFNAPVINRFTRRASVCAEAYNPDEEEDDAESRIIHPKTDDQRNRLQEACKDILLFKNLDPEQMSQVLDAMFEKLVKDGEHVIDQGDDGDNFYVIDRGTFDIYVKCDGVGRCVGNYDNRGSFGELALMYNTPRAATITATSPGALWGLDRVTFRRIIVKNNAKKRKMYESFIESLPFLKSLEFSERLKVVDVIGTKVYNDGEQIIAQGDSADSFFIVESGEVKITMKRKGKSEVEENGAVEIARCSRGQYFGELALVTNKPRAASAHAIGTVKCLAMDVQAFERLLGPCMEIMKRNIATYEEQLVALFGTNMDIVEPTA
CendR NRP1 mod: modulators of CendR peptide binding to human neuropilin-1 | FAM-RPARPAR peptide binding to NRP-1, fluorescence polarization | O14786 | inhibition, % at 25 µM | 360,000 tested, 0.85% active;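 active = inhibition or corrected inhibition above about 18%, plus a signal ratio from 0.5 to 1.5, limit read from the data, passing the limit was not always enough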
PKA-R1A activ: PKA-R1A complex activation. P00514+P68181. PKA-R1A dissociation, Cy5-IP20 fluorescence polarization; scaled: DMSO 0%, 113 µM cGMP 100%. activation, % at 11.4 µM. 340,000 tested, 0.083% active. AID 504707;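 active = percent activation above the mean of all tested compounds plus 3 SD, cut at about 19% in these data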;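 also: higher means more PKAc released from R1A so a rise in polarization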
ATG4B inhibitor: inhibitors of human ATG4B cysteine protease | ATG4B cleavage of LC3-PLA2, NBD-HPC fluorescence, 1 h | inhibition, % at 8.33 µM | 340,000 tested, 0.51% active | AID 504462; in the data active = inhibition above about 40%
ATG4B confirm: confirmation of human ATG4B inhibitors; shares compounds with ATG4B inhibitor; ATG4B protease fluorescent substrate cleavage assay; inhibition, % at 8.33 µM; 320 tested, 92% active; AID 504757; in the data active = inhibition above about 39%
PLA2 ctr: PLA2 (human) inhibition in ATG4B counter-screen | shares compounds with ATG4B inhibitor | purified PLA2, NBD-C6-HPC fluorescence, 45 min | inhibition, % at 8.33 µM | 1,600 tested, 66% active
Target sequence (P04054 whole entry, looked up): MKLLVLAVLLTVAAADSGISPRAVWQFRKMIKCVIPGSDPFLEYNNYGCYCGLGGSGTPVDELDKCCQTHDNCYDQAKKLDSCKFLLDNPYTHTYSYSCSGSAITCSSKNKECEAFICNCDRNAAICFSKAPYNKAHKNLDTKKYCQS
R2B FP artifact: FP assay interference, PKA-R2B counter-screen. shares compounds with PKA-R2B activ. FP artifact counterscreen, fluorescence polarization. activation, % at 11.4 µM. 270 tested, 6% active; in the data active = activation above about 20%;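 also: Cy5 labelled IP20 peptide probe with compound but no PKA protein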
PKA-R2B act conf: PKA-R2B complex activation, confirmation | 270 tested, 9% active | fluorescence polarization | AID 504797 | shares compounds with PKA-R2B activ | activation, % at 11.4 µM; in the data active = activation above about 19%
Target sequence (P31323 whole entry, looked up): as the sequence (P31323 whole entry, looked up, other chains not shown, the tested form may be a part) above
A number is an active result; – = inactive; · = no result given; ! = not confirmed by another sample. Rule as the data show it, unless noted: active = inhibition above about 50%; inactive = the rest.

SMILES | VLA-4 inh | PKA-R2B activ | CendR NRP1 mod | PKA-R1A activ | ATG4B inhibitor | PLA2 ctr | others
CCc1ccc2c(c1)C(c1ccncc1)=NNC(c1ccccc1)=N2 | – | – | – | – | 48 | 59
O=C(C[C@@H]1C/C=C\CC[C@@H](Cc2ccc(F)cc2)C(=O)OC[C@@H]2CCCN2C1=O)NCCO | – | – | – | – | – | ·
Cc1ccc(-c2nnc(Nc3ccc(CC(N)=O)cc3)c3ccccc23)cc1S(N)(=O)=O | – | – | – | – | 88 | 89
O=c1oc2ccc(Br)cc2cc1-c1nc2ccccc2o1 | – | – | – | – | – | ·
Cc1c(NC(=O)c2ccc(Cl)c(S(=O)(=O)N3CCCCC3)c2)c(=O)n(-c2ccccc2)n1C | – | – | – | – | – | ·
Cc1nn(-c2ccccc2)c(N)c1N=Nc1cccc(S(=O)(=O)N2CCOCC2)c1 | – | – | – | – | 44 | –
Cc1cccc(NC(=S)NC2CC3CCCC(C2)N3Cc2cccs2)c1C (stereo not drawn) | – | – | – | – | 49 | 59
Cc1ccc(Cc2cnc(N3C(=N)SC(c4ccccc4)C3=O)s2)cc1 (stereo not drawn) | – | – | – | – | – | ·
N=C1SC(c2ccccc2)C(=O)N1c1ncc(Cc2ccccc2)s1 (stereo not drawn) | – | – | – | – | 56 | –
COC(=O)N/N=C/c1cn(Cc2c(Cl)cccc2Cl)c2ccccc12 | – | – | – | – | 42.0 | 50.6
O=[N+]([O-])c1ccc(N/N=C/c2c[nH]c3ccccc23)c(S(=O)(=O)Nc2ccc(Cl)cc2)c1 | – | – | – | – | 42 | 53
Cc1sc(NC(=O)c2c(F)cccc2F)nc1-c1ccccc1 | – | – | – | – | 53.4 | 66.8
CC(C)(C)C(=O)NN=C1CCC(c2ccccc2)CC1 (stereo not drawn) | – | – | – | – | – | ·
Cc1cc(S(=O)(=O)N2CCN(c3ccccc3C)CC2)ccc1F | – | – | – | – | 45 | 52
Cc1cccc(C)c1-n1cccc1/C=C1\SC(=S)N(c2cccc(C(=O)O)c2)C1=O | – | – | – | – | 91 | 85
C#Cc1ccc([C@H]2C=C(C(=O)NCc3nc4ccccc4[nH]3)O[C@@H](OCc3ccc(CO)cc3)C2)cc1 | – | – | – | – | – | ·
NC(=O)CSc1nnc(COc2ccccc2)n1CCc1ccccc1 | – | 22 | – | – | 54 | – | R2B FP artifact=–;PKA-R2B act conf=–
Cc1cccc(-c2cc(C(=O)Nc3ccc4c(c3)OCCO4)c3ccccc3n2)c1 | – | – | – | – | – | ·
COc1ccc(C(=O)CSc2nnc(CCc3ccccc3)n2-c2ccccc2)cc1 | – | – | – | – | – | ·
Nc1c(C(=O)Nc2ccc3c(c2)OCCO3)nnn1Cc1cccc(Br)c1 | – | – | – | – | 41 | –
COC(=O)c1oc2ccc(Br)cc2c1-n1cccc1 | – | – | – | – | – | ·
CCOC(=O)c1cn(Cc2c(C)c(C)c(C)c(C)c2C)nn1 | – | – | – | – | 61 | 59
CCOCCCNC(=O)CN1CCN(S(=O)(=O)c2ccc3c(c2)CCC3)CC1 | – | – | – | – | – | ·
Cc1cccc(OCC(=O)N(C)c2c(N)n(Cc3ccccc3)c(=O)[nH]c2=O)c1C | – | – | – | – | – | ·
CC(=O)N1c2ccc(S(=O)(=O)N3CCC(C(=O)N4CC(C)CC(C)C4)CC3)cc2CC1C (stereo not drawn) | – | – | – | – | – | ·
SMILES | VLA-4 inh | PKA-R2B activ | CendR NRP1 mod | PKA-R1A activ | ATG4B inhibitor | PLA2 ctr | others
Cc1ccccc1N1CCN(C(=O)NCc2cccc(Cl)c2)CC1 | – | – | – | – | 61 | 73
Cc1ccccc1N(C(=O)c1ccccn1)C(C(=O)NCc1ccccc1)c1cccnc1 (stereo not drawn) | – | – | – | – | – | ·
CCC(=O)n1nc(NCc2ccccc2OC)nc1NCc1ccccc1OC | – | – | – | – | 41 | –
COC(=O)CCC(=O)OC1(C)C(=O)C2=COC(c3ccc(OC)cc3)=CC2=C(Br)C1=O (stereo not drawn) | – | · | · | · | 51 | 57
Oc1c(Br)cc(Br)c(/C=N/n2c(-c3ccccc3)n[nH]c2=S)c1Br | – | – | – | – | 44.1 | – | ATG4B confirm=51.6
COc1ccc(OC)c(/C=C2\S/C(=N/NC(=O)c3ccc4ccccc4c3)NC2=O)c1 | – | – | – | – | 79 | 83
Cc1ccccc1-c1cc2nc(NCc3ccc(N(C)C)cc3)n(C)c(=O)c2s1 | · | · | – | · | · | ·
COCCN(C(=O)c1ccccc1Oc1ccccc1)c1c(N)n(CC(C)C)c(=O)[nH]c1=O | – | – | – | – | – | ·
O=C(NC1CCCC1)C(c1ccccc1)n1c(-c2ccc3c(c2)CCO3)nc2ccccc21 (stereo not drawn) | · | · | – | · | · | ·
COC(=O)NNC(=O)COc1cc(C)c(Br)cc1C(C)C | – | – | – | – | 41 | –
c1ccc(C2=Nc3c(ccc4ccccc34)C(c3ccncc3)=NN2)cc1 | – | – | – | – | 47 | 71
O=C(Cn1cccc1C(=O)c1ccccc1)NCCC1=CCCCC1 | – | – | 22.8 | – | 43.3 | – | ATG4B confirm=61.7
Cc1ccc(-n2nnnc2SCC(=O)N2CCc3ccccc3C2)c(C)c1 | – | – | – | – | 44 | –
O=C(OC1CCc2ccccc2C1=O)c1ccccc1O (stereo not drawn) | – | – | – | – | 77 | 79
CCOc1ccc2c(c1)C(c1ccccc1)=NNC(c1ccccc1)=N2 | – | – | – | – | 75 | 72
CC(C)N(Cc1ccccc1)C(=O)C1CCN(c2ncnc3c2nc2n3CCCCC2)CC1 | – | – | – | – | 72 | 76
CCCCCCCCCCCCCCCC[n+]1ccccc1 | · | – | – | – | 59.0! | – | ATG4B confirm=39.2
CCCCc1nc2cc(C(=O)N3CCCC(COC)C3)ccc2o1 (stereo not drawn) | – | – | – | – | – | ·
COc1ccc(NC(=O)C[C@H]2C(=O)N(C3CCCCC3)C[C@@H]2CSC)cc1 | · | – | – | – | · | ·
O=C1NC(=S)S/C1=C\c1cc2ccccc2nc1N1CCCCC1 | – | – | – | – | 65 | 79
Oc1ccc(C[C@H]2CNC(=S)N2C[C@H]2CCCN2C[C@H](Cc2ccccc2)N2C[C@H](Cc3ccccc3)N(CC3CCCCC3)C2=S)cc1 | · | · | – | · | · | ·
CCc1nc(N2CCN(C(=O)c3ccccc3)CC2)c2c3c(sc2n1)CCCC3 | – | – | – | – | 75 | 82
Oc1[nH]c(=S)sc1C=C1N=c2ccccc2=N1 | – | · | – | · | – | ·
COc1cnc(SCc2c(Cl)cccc2Cl)nc1Cl | – | – | – | – | 50 | – | ATG4B confirm=59
